This assay addresses furin, P09958. In words: furin cleavage Z-score vs untreated control; higher = more cleavage, active = 3.5 or more, inactive = 1 or less, 8 variable residues between constant flanks. In short, it runs like this:
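Sequencing of released DNA, tagged with adapters by PCR, gave read counts used as abundance. That DNA was freed when purified furin cut N-terminally bead-bound 8-mer peptides fused to a cDNA oligonucleotide, in 0.01 ml reactions at 1:10 enzyme:substrate in 50 mM HEPES pH 7.5 with CaCl2 and NaCl, lasting 7.5, 15 or 30 min. The cleavage Z-score was the lowess-adjusted log count versus furin-free reactions, scaled by median absolute deviation.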

The other results are listed elsewhere or left out. The hit rate among all sequences tested is not known here.

furin, P09958, sequence (P09958 whole entry, the tested form may be a part): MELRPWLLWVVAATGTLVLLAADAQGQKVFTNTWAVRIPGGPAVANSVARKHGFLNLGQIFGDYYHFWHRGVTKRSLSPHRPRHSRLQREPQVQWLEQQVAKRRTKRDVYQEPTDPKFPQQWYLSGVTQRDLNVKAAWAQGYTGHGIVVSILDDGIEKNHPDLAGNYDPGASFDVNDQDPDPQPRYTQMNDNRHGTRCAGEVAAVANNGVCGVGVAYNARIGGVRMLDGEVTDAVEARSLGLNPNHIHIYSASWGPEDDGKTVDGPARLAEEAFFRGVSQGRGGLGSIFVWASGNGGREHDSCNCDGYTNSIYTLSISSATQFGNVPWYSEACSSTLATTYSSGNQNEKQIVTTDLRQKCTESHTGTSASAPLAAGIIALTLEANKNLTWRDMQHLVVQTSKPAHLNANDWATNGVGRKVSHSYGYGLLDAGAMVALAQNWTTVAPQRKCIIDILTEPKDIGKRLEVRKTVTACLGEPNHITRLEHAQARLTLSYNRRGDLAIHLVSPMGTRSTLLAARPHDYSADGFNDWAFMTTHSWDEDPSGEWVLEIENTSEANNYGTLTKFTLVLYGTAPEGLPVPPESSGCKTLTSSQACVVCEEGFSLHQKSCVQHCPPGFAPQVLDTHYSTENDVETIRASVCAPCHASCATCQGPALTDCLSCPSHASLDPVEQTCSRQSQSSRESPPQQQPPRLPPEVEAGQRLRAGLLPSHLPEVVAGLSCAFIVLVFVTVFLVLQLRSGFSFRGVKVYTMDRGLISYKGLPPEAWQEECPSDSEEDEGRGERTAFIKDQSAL

B1: HC2100 (peptide)
chain: CAVVCCSMSCAGNASASA
As to B1, the “furin cleavage Z-score” value runs as follows: (7.5 min) -1.04 (inactive); (15 min) -1.97 (inactive); (30 min) -0.294 (inactive).

B2: FS-1351 (peptide)
chain: CAKSPRRTRSAGNASASA
Regarding B2, the “furin cleavage Z-score” value is 5.21 (active) (7.5 min), 4.36 (active) (15 min) and 2.84 (30 min).

B3: FS-693 (peptide)
chain: CANDARRTRSAGNASASA
As to B3, the “furin cleavage Z-score” value is, setting by setting: (7.5 min) 6.7 (active); (15 min) 7.77 (active); (30 min) 7.39 (active).

B4: HC1977 (peptide)
chain: CAESTTPCSGAGNASASA
Take B4: the “furin cleavage Z-score” value by setting is: (7.5 min) -0.591 (inactive); (15 min) 0.488 (inactive); (30 min) -0.368 (inactive).

B5: HC419 (peptide)
chain: CAGTTDRSGAAGNASASA
B5: the “furin cleavage Z-score” value was 1 (7.5 min), 2.15 (15 min) and -0.141 (inactive) (30 min).

B6: HC1018 (peptide)
chain: CALPYIEQGMAGNASASA
Turning to B6, the “furin cleavage Z-score” value runs as follows: (7.5 min) -0.393 (inactive); (15 min) -0.653 (inactive); (30 min) 2.95.

B7: FS-1370 (peptide)
chain: CALRSRWGRSAGNASASA
As for B7, the “furin cleavage Z-score” value is 6.03 (active) (7.5 min), 5.71 (active) (15 min) and 6.06 (active) (30 min).

B8: FS-846 (peptide)
chain: CAQDPRSGRSAGNASASA
Turning to B8, the “furin cleavage Z-score” value by setting is: (7.5 min) 0.797 (inactive); (15 min) -0.812 (inactive); (30 min) -0.37 (inactive).

B9: FS-1057 (peptide)
chain: CAQRERSGRSAGNASASA
Regarding B9, the “furin cleavage Z-score” value was 4.28 (active) (7.5 min), 6.49 (active) (15 min) and 6.16 (active) (30 min).

B10: FS-613 (peptide)
chain: CALRLRKGRSAGNASASA
As for B10, the “furin cleavage Z-score” value reads like this: (7.5 min) 2.52; (15 min) 2.83; (30 min) 0.738 (inactive).

B11: FS-416 (peptide)
chain: CAEQGRQGRSAGNASASA
As to B11, the “furin cleavage Z-score” value runs as follows: (7.5 min) -1.07 (inactive); (15 min) -0.0349 (inactive); (30 min) 0.708 (inactive).

B12: FS-1391 (peptide)
chain: CAQQHRQGRSAGNASASA
Regarding B12, the “furin cleavage Z-score” value by setting is: (7.5 min) 6.09 (active); (15 min) 6.71 (active); (30 min) 6.63 (active).

B13: FS-57 (peptide)
chain: CALRSRSGRSAGNASASA
Take B13: the “furin cleavage Z-score” value (7.5 min) was 4.75 (active), the “furin cleavage Z-score” value (15 min) is 5.58 (active) and the “furin cleavage Z-score” value (30 min) is 4.32 (active).

B14: HC1504 (peptide)
chain: CATNSRGENCAGNASASA
For B14, the “furin cleavage Z-score” value is, setting by setting: (7.5 min) 0.0549 (inactive); (15 min) 0.267 (inactive); (30 min) 0.425 (inactive).

B15: HC1923 (peptide)
chain: CATTPCSGSAAGNASASA
As for B15, the “furin cleavage Z-score” value is, setting by setting: (7.5 min) 0.77 (inactive); (15 min) -1.08 (inactive); (30 min) -0.465 (inactive).

B16: HC883 (peptide)
chain: CATGDFDSVIAGNASASA
Take B16: the “furin cleavage Z-score” value is -0.133 (inactive) (7.5 min), -1.34 (inactive) (15 min) and -0.511 (inactive) (30 min).

B17: FS-433 (peptide)
chain: CAGSFRSLRSAGNASASA
For the sequence B17, the “furin cleavage Z-score” value was -0.832 (inactive) (7.5 min), -0.397 (inactive) (15 min) and -0.333 (inactive) (30 min).

B18: FS-137 (peptide)
chain: CANLMRPKRSAGNASASA
In the case of B18, the “furin cleavage Z-score” value (7.5 min) was 11.8 (active), the “furin cleavage Z-score” value (15 min) is 11.3 (active) and the “furin cleavage Z-score” value (30 min) is 8.61 (active).

B19: FS-65 (peptide)
chain: CANRGIGKRSAGNASASA
Regarding B19, the “furin cleavage Z-score” value was 7.18 (active) (7.5 min), 8.2 (active) (15 min) and 7.79 (active) (30 min).

B20: FS-1206 (peptide)
chain: CAGSFRGKRSAGNASASA
Turning to B20, the “furin cleavage Z-score” value (7.5 min) is 11.1 (active), the “furin cleavage Z-score” value (15 min) is 11.4 (active) and the “furin cleavage Z-score” value (30 min) was 8.01 (active).

B21: FS-1638 (peptide)
chain: CAKRRLQKRSAGNASASA
As for B21, the “furin cleavage Z-score” value was 11.7 (active) (7.5 min), 9.73 (active) (15 min) and 9.24 (active) (30 min).

B22: HC1166 (peptide)
chain: CACQRGYKGVAGNASASA
B22: the “furin cleavage Z-score” value is -1.45 (inactive) (7.5 min), -3.75 (inactive) (15 min) and -2.51 (inactive) (30 min).

B23: HC2448 (peptide)
chain: CAEWEVPCHRAGNASASA
As for B23, the “furin cleavage Z-score” value (7.5 min) turned out to be 1.07, the “furin cleavage Z-score” value (15 min) came to 2.14 and the “furin cleavage Z-score” value (30 min) is 0.904 (inactive).

B24: HC1080 (peptide)
chain: CAIGSVGLGKAGNASASA
B24: the “furin cleavage Z-score” value is 1.13 (7.5 min), 0.942 (inactive) (15 min) and -0.856 (inactive) (30 min).

B25: HC1832 (peptide)
chain: CAETPCSGSWAGNASASA
Consider B25, for which the “furin cleavage Z-score” value is -0.56 (inactive) (7.5 min), -0.454 (inactive) (15 min) and -0.69 (inactive) (30 min).

B26: HC866 (peptide)
chain: CAGINAVAYYAGNASASA
Turning to B26, the “furin cleavage Z-score” value was -0.468 (inactive) (7.5 min), -1.09 (inactive) (15 min) and -1.09 (inactive) (30 min).

B27: FS-2089 (peptide)
chain: CARSRKEVELAGNASASA
As for B27, the “furin cleavage Z-score” value is, setting by setting: (7.5 min) 0.0687 (inactive); (15 min) 0.38 (inactive); (30 min) -1.75 (inactive).

B28: FS-350 (peptide)
chain: CALKRRGKRSAGNASASA
For the sequence B28, the “furin cleavage Z-score” value was 12.2 (active) (7.5 min), 12.5 (active) (15 min) and 8.44 (active) (30 min).

B29: FS-358 (peptide)
chain: CALRKYPKRSAGNASASA
With B29, the “furin cleavage Z-score” value by setting is: (7.5 min) 0.0194 (inactive); (15 min) 0.839 (inactive); (30 min) 1.49.

B30: FS-14 (peptide)
chain: CACGGRGKRSAGNASASA
Take B30: the “furin cleavage Z-score” value (7.5 min) is 8.41 (active), the “furin cleavage Z-score” value (15 min) is 9.33 (active) and the “furin cleavage Z-score” value (30 min) is 7.54 (active).

B31: FS-754 (peptide)
chain: CADELRGKRSAGNASASA
On to B31, for which the “furin cleavage Z-score” value runs as follows: (7.5 min) -0.105 (inactive); (15 min) 0.269 (inactive); (30 min) -1.01 (inactive).

B32: FS-1064 (peptide)
chain: CARKRAQKRSAGNASASA
Turning to B32, the “furin cleavage Z-score” value reads like this: (7.5 min) 8.12 (active); (15 min) 9.12 (active); (30 min) 7.74 (active).

B33: FS-609 (peptide)
chain: CALKPRPKRSAGNASASA
In the case of B33, the “furin cleavage Z-score” value by setting is: (7.5 min) 10.8 (active); (15 min) 12.3 (active); (30 min) 9.88 (active).

B34: HC2391 (peptide)
chain: CAEVPCHRDSAGNASASA
Take B34: the “furin cleavage Z-score” value by setting is: (7.5 min) 0.533 (inactive); (15 min) 1.52; (30 min) 1.63.

B35: HC360 (peptide)
chain: CAFVSLLAPGAGNASASA
Turning to B35, the “furin cleavage Z-score” value runs as follows: (7.5 min) -0.325 (inactive); (15 min) -1.4 (inactive); (30 min) -1.08 (inactive).

B36: HC2371 (peptide)
chain: CAEVPCHDPSAGNASASA
For the sequence B36, the “furin cleavage Z-score” value (7.5 min) was 0.427 (inactive), the “furin cleavage Z-score” value (15 min) is 1.64 and the “furin cleavage Z-score” value (30 min) is 0.537 (inactive).

B37: HC2389 (peptide)
chain: CAEVPCHRYSAGNASASA
As for B37, the “furin cleavage Z-score” value reads like this: (7.5 min) 0.533 (inactive); (15 min) 1.28; (30 min) 1.5.

B38: HC1805 (peptide)
chain: CADLMEECSQAGNASASA
As to B38, the “furin cleavage Z-score” value is, setting by setting: (7.5 min) -0.946 (inactive); (15 min) -0.224 (inactive); (30 min) -0.925 (inactive).

B39: FS-610 (peptide)
chain: CALKRMQKRSAGNASASA
B39: the “furin cleavage Z-score” value by setting is: (7.5 min) 12.7 (active); (15 min) 13.3 (active); (30 min) 10.5 (active).

B40: FS-1008 (peptide)
chain: CAHLVRQKRAAGNASASA
For the sequence B40, the “furin cleavage Z-score” value runs as follows: (7.5 min) 10.3 (active); (15 min) 10.1 (active); (30 min) 7.65 (active).

B41: FS-227 (peptide)
chain: CAEALRQKRAAGNASASA
In the case of B41, the “furin cleavage Z-score” value was 6.68 (active) (7.5 min), 7.12 (active) (15 min) and 5.04 (active) (30 min).

B42: HC1541 (peptide)
chain: CAEAMTRYSAAGNASASA
On to B42, for which the “furin cleavage Z-score” value (7.5 min) is -0.217 (inactive), the “furin cleavage Z-score” value (15 min) was 0.448 (inactive) and the “furin cleavage Z-score” value (30 min) is -0.963 (inactive).

B43: HC1919 (peptide)
chain: CATTPCSGPWAGNASASA
Turning to B43, the “furin cleavage Z-score” value was -0.176 (inactive) (7.5 min), 1.46 (15 min) and 0.343 (inactive) (30 min).

For the origin of these results see the supplement of paper PMC3545927.
